AMA1-RON2 inh: inhibitors of Plasmodium falciparum AMA1-RON2 interaction; AlphaScreen AMA1-biotinylated RON2 peptide binding; Potency, µM (top dose mostly 58.2 µM), for inactives: top-dose activity change, negative = inhibition, actives largely listed as inhibitors; 360,000 tested, 0.2% active; AID 720542;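 further: 0% = vehicle wells and -100% = peptide control; nearly all actives have a fitted effect of over 45% in size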
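AMA1 (3D7) with his tag at 25 nM final met compounds first, then biotinylated RON2 peptide at 25 nM; detection used donor plus acceptor beads, 10 µg/mL apiece, read by AlphaScreen after 30 min at room temperature.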
Pf growth 48h: inhibits P. falciparum growth in the first generation, 48 h; Potency, µM (titrated, usually from 28.7 µM), without a hit: top-dose activity change, negative = inhibition, usual class: inhibitors; AID 504832; 310,000 tested, 5.9% active; P. falciparum luciferase growth in erythrocytes, 48 h
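Luciferase-expressing parasites in RBCs, 2% Hct / 0.1% parasitemia final; RPMI 1640 + 0.5% Albumax; 37 C, 5% CO2, one generation; luminescence read-out, lower signal = inhibition.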
AmpC inh detg: inhibitors of E. coli AmpC beta-lactamase with detergent | AmpC hydrolysis of nitrocefin, absorbance 480 nm, 0.01% Triton | P00811 | Potency, µM (titrated, usually from 114 µM), for the others: top-dose activity change, negative = inhibition, actives largely listed as inhibitors | 370,000 tested, 0.041% active;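 further: 0% = no-compound wells and -100% = no-enzyme wells; nearly all actives have a fitted effect of over 25% in size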
Target sequence (P00811 whole entry, looked up): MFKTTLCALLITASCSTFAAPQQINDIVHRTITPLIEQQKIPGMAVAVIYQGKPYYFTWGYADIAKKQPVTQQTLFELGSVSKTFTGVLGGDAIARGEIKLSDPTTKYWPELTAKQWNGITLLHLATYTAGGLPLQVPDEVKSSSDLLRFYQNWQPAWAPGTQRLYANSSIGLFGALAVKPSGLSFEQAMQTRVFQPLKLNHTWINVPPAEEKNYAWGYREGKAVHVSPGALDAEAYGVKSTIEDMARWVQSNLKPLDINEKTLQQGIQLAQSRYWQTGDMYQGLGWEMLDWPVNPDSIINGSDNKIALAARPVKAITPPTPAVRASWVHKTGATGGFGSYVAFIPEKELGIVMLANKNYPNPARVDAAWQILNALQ
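20 mM phosphate pH 7.0 + 0.01% (detergent screen) or 0.0001% Triton X-100; 5.3 nM AmpC reagent; cpd preinc 15 min RT; nitrocefin (800 uM stock) to start; A480 q20 s × 4 min; Activity was normalised to no-enzyme and no-compound control wells.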
AmpC inh no detg: inhibitors of E. coli AmpC beta-lactamase without detergent. P00811. AmpC nitrocefin hydrolysis, absorbance 480 nm, 0.0001% Triton. Potency, µM (titrated, usually from 57.1 µM), inactives show at the highest dose activity change, negative = inhibition, usual class: inhibitors. 330,000 tested, 0.52% active. AID 485341;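 further: plate controls were no compound for no effect and no enzyme for full effect; nearly all actives have a fitted effect of over 20% in size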
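20 mM phosphate pH 7.0 + 0.01% (detergent screen) or 0.0001% Triton X-100; 5.3 nM AmpC reagent; cpd preinc 15 min RT; nitrocefin (800 uM stock) to start; A480 q20 s × 4 min; Activity was normalised to no-enzyme and no-compound control wells.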
Pf growth 96h: P. falciparum growth inhibition at 96 hours; P. falciparum luciferase reporter growth, 96 h; Potency, µM (series often up to 28.7 µM), for the others: top-dose activity change, negative = inhibition, hits mostly inhibitors; 320,000 tested, 6.9% active; AID 504834
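Compounds incubated with erythrocytes infected by luciferase-expressing P. falciparum (2% hematocrit, 0.05% parasitemia final) for 96 hours, 37 C in 5% CO2. Growth inhibition scored as decreased luciferase luminescence.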
HCV inh: inhibitors of hepatitis C virus infection; Potency, µM (highest dose often 41.8 µM), for the others: at the highest dose activity change, negative = inhibition, actives largely listed as inhibitors; 340,000 tested, 3.4% active; Huh7.5.1 HCVcc-Cre infection, luciferase reporter, 44 h
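HCVcc-Cre virus at an moi near 0.5 was added right after compound to cells cultured 4 h from seeding (1,000 cells/well). Luciferase activity was determined 44 h later, 15 min after substrate addition at RT.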
Starred values were filed as active, the others as inactive; ? = inconclusive; · = no result shown. Most compounds without a hit are left out; they make up all but 11% or so of the library. The call rests on the fitted dose curve; in most records, active means well fitted curve in the direction sought with a large enough effect; inconclusive means small, poorly fitted or top-dose-only effect, or another doubt; inactive means no such curve, though single readings can be large; an effect the other way counts as inactive or inconclusive. Unless noted, on the % scale 0 is the no-effect control and ±100 the full control effect; potency means the concentration at half of the fitted maximal effect.

SMILES	AMA1-RON2 inh	Pf growth 48h	AmpC inh detg	AmpC inh no detg	Pf growth 96h	HCV inh
COc1ccccc1-c1cnn2c(NCCc3ccccc3)cc(C)nc12	95.8%	38.3%	0.5%	-19.0%	45.7%	10µM*
CCN(CC)CCOC(=O)c1ccc(NC(=O)c2nn(-c3ccc(C)cc3)c(=O)c3c2c2ccccc2n3C)cc1	·	·	-4.2%	·	·	·
CN1CCN(c2ccc(NC(=S)NC(=O)c3cccc4ccccc34)cc2)CC1	-25.5%	?	-12.1%	23.5%	0.0%	11.2µM*
COC(=O)[C@@]1(Cc2ccc(OC)cc2)[C@@H]2C(=CC(=O)[C@H]2CC(=O)C(=O)N2CCCC2)CN1C(=O)c1ccccc1	19.6%	10.4µM*	-8.8%	272.7%	?	-11.2%
COc1cc(NC(=O)c2cccc3c2C(=O)N(C2CCCCC2)C3)cc(OC)c1OC	-0.6%	11.7µM*	3.9%	155.8%	?	6.31µM*
CCOC(=O)c1cnc(-n2nc(C)cc2C)nc1N(CC)CC	72.7%	11.7µM*	?	1.5%	·	-28.1%
CC(C)(C)c1ccc(-n2ncc3c2CCCC3NC(=O)CCn2cncn2)cc1 (stereo not drawn)	5.3%	1.5%	1.2%	126.5%	-8.5%	1.0%
Cc1ccc(N(C)C(=O)CN2C(=O)CCc3cc(S(=O)(=O)N4CCOCC4)ccc32)cc1	·	·	-7.3%	·	·	·
Cc1cc(C)c(NC(=O)C(=O)NCCc2csc(-c3ccc(F)cc3)n2)c(C)c1	·	·	-5.2%	·	·	·
CCC1CN(C(=O)Nc2cc(C)ccc2OC)c2cc(Cl)ccc2O1 (stereo not drawn)	·	·	9.8%	·	·	·
CCC(Sc1nc2ccccc2c2nc(CCc3c(C)n[nH]c3C)nn12)C(=O)Nc1ccc(F)cc1 (stereo not drawn)	·	·	3.9%	·	·	·
O=S(=O)(O)CCS	10.7%	-4.4%	·	·	-18.5%	17.9%
CCN1CCCC1CNC(=O)c1cc([N+](=O)[O-])c(N(C)C)cc1OC (stereo not drawn)	-4.3%	2.6%	-5.2%	-8.8%	4.15µM*	-3.5%
Cc1cnc(C)c(N2CCN(Cc3nc(-c4cccc(F)c4F)oc3C)CC2)n1	-4.9%	?	5.6%	215.9%	?	?
COc1ccc(-n2c(CN3CCN(c4ccccn4)CC3)nc3ccc([N+](=O)[O-])cc3c2=O)c(OC)c1	-8.4%	11.7µM*	-2.1%	120.6%	-1.2%	?
O=[N+]([O-])c1cc(Cl)ccc1N1CCN(c2ccccc2O)CC1	?	?	1.5%	-23.2%	?	-11.6%
Cc1c(Cl)cccc1-n1ncc(C(=O)NCCN2CCN(C)CC2)c1C1CCN(C(=O)OC(C)(C)C)CC1	·	·	10.8%	·	·	·
CCOc1ccc(C2C=C(c3ccc(C)cc3)Nc3ncnn32)cc1 (stereo not drawn)	·	10.4µM*	-11.3%	-12.7%	135.7%	·
Cc1ccc2occ(-c3cc(-c4ccccc4)nc4c3COc3ccccc3-4)c(=O)c2c1	·	·	1.0%	·	·	·
CCN(CC)S(=O)(=O)c1ccc(NC(=O)c2ccc(N(C)S(C)(=O)=O)cc2)cc1	11.8%	16.5µM*	0.4%	-14.4%	8.28µM*	4.47µM*
CC(C)c1ccc(S(=O)(=O)c2cn(Cc3ccc(F)cc3)c3cc4c(cc3c2=O)OCO4)cc1	·	?	4.4%	-31.6%	-5.1%	10.2%
C=CCN(c1ccccc1C(=O)O)S(=O)(=O)c1ccc(NC(=O)OC)cc1	-3.0%	2.33µM*	3.2%	-12.6%	48.2%	-10.0%
Cc1csc(NC(=O)Cc2coc3cc(C)c(C(C)C)cc23)n1	-16.9%	·	?	-33.8%	5.3%	10µM*
CC(C)(C)CC(=O)O/N=C(\N)c1ccccn1	9.3%	113.0%	-3.1%	-4.6%	13.1µM*	7.6%
COc1ccc(S(=O)(=O)N(CC(=O)N(C)Cc2ccccc2)c2ccc(Cl)cc2)cc1	·	·	9.6%	·	·	·

Source: PubChem
